# Laboratory results as given in PubChem BioAssay (NCATS).
# Results filed as inconclusive are left out. Calls of active or inactive are those of the source. Calls follow the shape of the dose curve; as a rule, active = well fitted inhibition curve with a large enough effect in the polarisation, with a control signal flat (not every such curve was filed as active); inconclusive = small, poorly fitted or top-dose-only effect, or effect the other way; inactive = flat fitted curve, though single readings scatter; the % refers to the polarisation.
# Target: Peptidyl-prolyl cis-trans isomerase NIMA-interacting 1 (Homo sapiens) (UniProt Q13526)
# Assay: qHTS Validation Assay to Find Inhibitors of Pin1 (AID 504536)
# Conditions: Pin1 fluorescence polarization peptide binding assay; series mostly up to 57.5 µM; activity, negative = inhibition: at the top concentration
# Text: NIH Molecular Libraries Probe Production Network [MLPCN]
# NIH Chemical Genomics Center [NCGC]
# The unique chemical properties of Pro allow for the adoption of two completely distinct amide bond conformations (cis and trans). Peptidyl-prolyl cis/trans isomerases (PPIases) are evolutionary conserved enzymes that catalyze cis/trans isomerization of peptidyl-prolyl peptide bonds. Distinct from all other PPIases such as cyclophilins and FK506-binding proteins (FKBPs), Pin1 binds a subset of phos.Ser/Thr-Pro-containing proteins using its protein-targeting WW domain and isomerizes only specific phos.Ser/Thr-Pro bonds, which cannot be effectively catalyzed by other known PPIases.
# Pin1-catalyzed conformational regulation can control a spectrum of activities of many key regulators in diverse cellular processes such as cell growth, genotoxic and other stress responses, immune response, germ cell development, neuronal differentiation and survival. Pin1 has emerged as a novel molecular timer that modulates its multiple targets at various steps of a given cellular process to synergistically control the amplitude and duration of a cellular response or process. Importantly, Pin1 is tightly regulated by multiple levels and its deregulation has an important role in a growing number of pathological conditions, including cancer, Alzheimer's disease, aging, asthma and microbial infection, providing a potentially new therapeutic option.
# The goal of this screen is to find small-molecule inhibitors of Pin1 using a fluorescence polarization competition assay. A HiFluor-488-labeled peptide binds to the active site of Pin1 and can be displaced by compounds. Compounds were screened as a concentration-titration series that ranged from 57 uM to 0.7 nM.
# NCGC Assay Protocol Summary:
# Pin1 (0.6 uM) was dispensed into black, solid 1536-well plates at 2 uL/well in 10 mM HEPES (pH 7.5), 10 mM NaCl, 0.01% Tween20, 1 mM DTT, and 1% glycerol. Then, 23 nL of compounds or DMSO were delivered to each well using a pin tool. Two uL of Pin1-1b-HiFluor488 peptide (10 mM HEPES (pH 7.5), 10 mM NaCl, 0.01% Tween20, 1 mM DTT, and 1% glycerol, 0.02 uM Pin1-1b-HiFluor488) was then dispensed, and plates were incubated at room temperature for 10 min. The plates were measured on a ViewLux plate reader for fluorescence polarization signal using a 480/20 nM nm excitation filter and 540/25 nM nm S and P emission filters with a 20 second exposure. The %Activity was determined from the corrected fluorescence polarization values. Unlabeled Pin1-1c peptide was used as a control (3.5 mM two-fold serial; 20 uM final concentration) along with a 1x (0.3 uM) and 0x (no-enzyme) Pin1 enzyme control to normalize %Activity of identified inhibitors; 0x enzyme values corresponded to 100%Activity (full inhibition), while 1x Pin1 enzyme values were used to normalize 0%Activity (no inhibition).
# Concentration-response curves were fitted to the signals arising from the resulting fluorescence polarization. The concentration-effect curves were then classified based on curve quality (r2), response magnitude and degree of measured activity, and compounds were subsequently categorized based on their curve class.
# Keywords: Peptidyl prolyl isomerase, Pin1, fluorescence polarization, MLSMR, MLPCN, NIH Roadmap, qHTS, NCGC
# Potency is read from the fitted curve at half-maximal effect.
# Sequence of Peptidyl-prolyl cis-trans isomerase NIMA-interacting 1 (Homo sapiens) (Q13526 whole entry, looked up): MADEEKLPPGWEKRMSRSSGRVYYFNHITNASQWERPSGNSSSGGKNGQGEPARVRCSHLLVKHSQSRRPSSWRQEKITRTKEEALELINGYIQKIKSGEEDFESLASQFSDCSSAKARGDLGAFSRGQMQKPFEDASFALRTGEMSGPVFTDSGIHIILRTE
SMILES,"activity, negative = inhibition",Potency
COc1cc2c(CCNC(C)=O)c[nH]c2cc1Cl,-7.78% (inactive),
O=C1NC(=O)/C(=C/c2ccc3nccnc3c2)S1,2.72% (inactive),
Clc1ccc(N2CCN(Cc3c[nH]c4ncccc34)CC2)cc1,8.01% (inactive),
Brc1c(Br)c(Br)c2n[nH]nc2c1Br,12.5% (inactive),
CN(C)CCCO[C@@H]1[C@H]2OC(C)(C)O[C@H]2O[C@@H]1[C@H](O)CO,-4.24% (inactive),
CN1CCc2cccc3c2C1Cc1ccc(O)c(O)c1-3 (stereo not given),-0.878% (inactive),
CNC(=O)[C@H]1O[C@@H](n2cnc3c(NCc4ccc(N)cc4)ncnc32)[C@H](O)[C@@H]1O,-0.635% (inactive),
CCCCC#Cc1nc(NC)c2ncn([C@@H]3O[C@H](CO)[C@@H](O)[C@H]3O)c2n1,7.66% (inactive),
S=C(S)OC1CC2CC1C1CCCC21 (stereo not given),-1.09% (inactive),
O=C(O)c1cc(=O)c2ccccc2[nH]1,-6.23% (inactive),
NC[C@H]1O[C@@H](n2cnc3c(N)ncnc32)[C@H](O)[C@@H]1O,-13.2% (inactive),
CCCCCCCCCCCCCCCCCC(=O)OC(CC(=O)O)C[N+](C)(C)C (stereo not given),3.23% (inactive),
CC(N)C(=O)OC(C)(C)Cc1ccc(Cl)cc1 (stereo not given),13% (inactive),
O=C(c1ccc(Cl)cc1)N1CCN(c2ccc([N+](=O)[O-])c3ncccc23)CC1,10.9% (inactive),
Clc1ccc(N2CCN(Cc3cc4ccccn4n3)CC2)cc1,2.33% (inactive),
NC(=S)NCCC[C@H](N)C(=O)O,7.51% (inactive),
N=c1ccn2c(n1)O[C@H]1[C@H](O)[C@@H](CO)O[C@H]12,8.74% (inactive),
NC(=S)c1ccc[n+]([C@@H]2O[C@@H](COP(=O)([O-])OP(=O)(O)OC[C@H]3O[C@@H](n4cnc5c(N)ncnc54)[C@H](OP(=O)(O)O)[C@@H]3O)C(O)C2O)c1 (stereo not given in full),,19 µM (active)
CC(C)NC[C@H](O)COc1cccc2[nH]ccc12,-0.0994% (inactive),
CCCCCCCCCCCCCCCC(=O)NCC(COP(=O)([O-])OCC[N+](C)(C)C)OCC (stereo not given),11.8% (inactive),

SMILES,"activity, negative = inhibition",Potency
Cc1ccc(O)c(N=Nc2ccccc2)n1,7.9% (inactive),
O=c1[nH]c2cc(C(F)(F)F)ccc2n1-c1cc(C(F)(F)F)ccc1O,0.355% (inactive),
NCCCS(=O)(=O)O,-13% (inactive),
COc1ccccc1N1CCN(CCN(C(=O)c2ccc(I)cc2)c2ccccn2)CC1,-20.9% (inactive),
CNC(=O)[C@H]1O[C@@H](n2cnc3c(NCc4cccc(I)c4)ncnc32)[C@H](O)[C@@H]1O,-3.55% (inactive),
O=C1O/C(=C/Br)CCC1c1cccc2ccccc12 (stereo not given),0.612% (inactive),
O=C(O)CC1CC(c2ccccc2)=NO1 (stereo not given),-34.1% (inactive),
O=C(O)[C@@H]1C[C@H](C(=O)O)N1,0.58% (inactive),
Cc1ccc(C(=O)O[C@H](C(=O)O)[C@@H](OC(=O)c2ccc(C)cc2)C(=O)O)cc1 (tested in a mixture with another compound),-10.9% (inactive),
N#C/C(=C\c1ccc(O)c(O)c1)C(=O)c1ccc(O)c(O)c1,,1.69 µM (active)
Cn1ncc(S(=O)(=O)Cc2ccccc2)c(Br)c1=O,-22.6% (inactive),
O=Nc1ccc2oc(=O)ccc2c1,0.0912% (inactive),
N[C@@H](CC(=O)O)C(=O)O,-6.72% (inactive),
CN1CCc2ccccc2Cc2[nH]c3ccccc3c2CC1,4.3% (inactive),
O=C1NC(=O)/C(=C/c2ccc(-c3ccc(F)cc3O)o2)S1,28.5% (inactive),
CCOC(=O)C1=C(C)NC(C)=C(C(=O)OCC)C1c1c(F)c(F)c(F)c(F)c1F,4.31% (inactive),
O=c1[nH]c2cc([N+](=O)[O-])c([N+](=O)[O-])cc2[nH]c1=O,-4.06% (inactive),
CCCCC/C=C\CC(O)/C=C/c1cccc(CC(O)CCCCO)n1 (stereo not given),37.4% (inactive),
c1cnc2c(c1)ccc1cccnc12,1.04% (inactive),
CN(C)c1nc2c(Br)c(Br)c(Br)c(Br)c2[nH]1,5.91% (inactive),
